# ± gives the standard deviation of the averaged measurements. Whole data set: some 25,000 sequences, median “ln(normalized median fluorescence intensity)” near 10, cut for the highest 2% near 12. The list comes from a sample in which the highest values are over-represented; it also holds similar and randomly drawn sequences.
# Tested on: PfAP2-G AP2 domain (GST-tagged)
# Experiment: gcPBM binding intensity (ln(normalized median fluorescence intensity)); higher = stronger DNA binding
# In short: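 GST-tagged P. falciparum DNA-binding domains produced in E. coli were incubated for 1 h on an Agilent 4 × 180k array of primer-extended double-stranded 36-bp intergenic genomic probes with negative controls. Binding intensity is the highest Masliner-normalised natural-log median intensity across replicate spots of either probe orientation, with bound protein detected by Alexa488 anti-GST antibody at 488 nm.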
row,Sequence,gcPBM binding intensity (ln)
1,TTATAGTAATAATAATGTACATTTATACACATATAT [XGTACX_site1965],10.9 ± 0.47
2,GTACCTATTTCATACACACACACACCCAAACAAACA [CACACA_site976],10.7 ± 0.51
3,GGTGATATAATATATACATGCACATATATATTATTA [TGCATGCA_site970],9.9 ± 0.042
4,CATATTAAGATGTGTACACATTTTTATTTTTTTTTT [CACACA_site4425],11.6 ± 0.93
5,AAAAAATATACATATTGTACATTTTTTATTAACACA [XGTACX_site6415],10.8 ± 0.49
6,TGTACAAATATGTACACACACACATATATATATATA [CACACA_site584],11.4 ± 0.91
7,ATATAATATTTATATGTACACACCTTAATCCTTAAA [CACACA_site3555],11.3 ± 0.81
8,TATATACATATATGTACACACATTACAGATGTACAT [CACACA_site966],11.7 ± 0.93
9,AGTATAACTTTTGCGCGTACACACATTTATCCTCTT [XGTACX_site429],11.6 ± 0.72
10,ATATAAGATTTAAGAAGTACAATTATACAGTAGATC [XGTACX_site7501],11.4 ± 0.88
11,CCCCCCGTGTTATATACACACATAATCAAATAAAAT [CACACA_site4111],11.8 ± 0.99
12,CAAAGATAAAATGATGCACACAAAAGGGTGTAATAT [CACACA_site8499],10.25 ± 0.014
13,TCGGGAGGGGGGAAGCGTACATATATAAAATTATTA [XGTACX_site4683],11.7 ± 0.76
14,TAATTGTACGCCAATACACACAGAATTAAAATGTAG [CACACA_site4234],11.6 ± 1.1
15,TATATAATATATATATGTACACATATACATTTTTAT [XGTACX_site2832],11.5 ± 0.97
16,AATTTTCATTTTAGAAGTACACACAAAAAATAAAAT [XGTACX_site4426],11.7 ± 1.1
17,GTATATTTTTAAAGGTGTACTTTTTTTTTTTTTTTT [XGTACX_site721],11.8 ± 1.1
18,TCAAAAATAAAGATCACACATATATATATATATATA [CACACA_site4381],10.3 ± 0.99
19,TTATACGAAGTACGTACACACACTTATATGTTACTA [CACACA_site4019],11.6 ± 0.94
20,TTTTTCATAAAAAAATAAAAAAAATTAACATAGAAA [XGTACX_negctrl_site11],9.95 ± 0.26
21,AAAAAAAAAAAAAAAGGTACACAAATACGTCCTGCA [XGTACX_site3354],11.5 ± 0.74
22,TTTATATATTTTAGGTGTACATAAATTTTTATATAT [XGTACX_site5597],11.7 ± 1.1

row,Sequence,gcPBM binding intensity (ln)
1,TTATTATAAAAATGTAGTACAATACTTTTTTTTTTT [XGTACX_site732],11.7 ± 0.84
2,ACATAAATAATAAAAACACACATATGTACAGATATA [CACACA_site5112],11.1 ± 0.59
3,ATATATGACAAATGTAGTACAAATTATTGTATCATA [XGTACX_site3675],11.4 ± 0.76
4,TGTGAAATAAAATTTGTACACACATATATATATATA [CACACA_site8093],11.1 ± 0.73
5,TTGTTAATATATATATGTACTTATTTATTTATTTAT [XGTACX_site2274],11.4 ± 0.93
6,TACATACACAAATACACACACAAATACATACACAAA [CACACA_site704],10.2 ± 0.41
7,TATGTGAATATAATCACACACAATACGGAAAGAGAC [CACACA_site7311],10.7 ± 0.39
8,ATTTTTTTACAAAAATGTACACATGAAATATGTAAT [XGTACX_site1372],11.3 ± 0.69
9,TTTTATACATAAATGTGTACGTATATATAATGAATT [XGTACX_site2762],11.7 ± 1
10,ATATGTATATTTTTGATGTGCTTTTATTTGGTTATT [CACACA_negctrl_site626],10.01 ± 0.035
11,AATATCTAAAATGTGTGTACATAATATTTTTAATAT [XGTACX_site3831],11.7 ± 1.1
12,AAAATTTCTTTTTTTTGTACATATATAATAATATAT [XGTACX_site7107],10.9 ± 0.62
13,TTTTTTTTAAGAGATAGTACATAAATATTATAATAT [XGTACX_site4685],11.1 ± 0.86
14,TTAATATTTTGATGTGTACACATTAAAATAGTTTTA [CACACA_site5712],11.8 ± 0.89
15,ATATATATGGTCATTTGTACATATCGTGAGAGCTGC [XGTACX_site4117],11 ± 0.49
16,TATTTTAACATTAGGTGTACATACAAAAATAAAAAT [XGTACX_site8577],11.6 ± 0.93
17,TTTTCTCAATTTTGGTGTACTTTTTTCTTAACACAT [XGTACX_site8918],11.7 ± 1
18,TCAAATGTGTAATCTTGTACACATTAAAAGAAAAAA [XGTACX_site8822],11.2 ± 0.83
19,TTTCTTACAACAACAACAAAAAAAAATAAATAAAAT [GTGCAC_negctrl_site711],9.91 ± 0.16
20,TTATATTTTTACAAGAGTACATATATATATATATAT [XGTACX_site5383],11.4 ± 1.1
21,TATGTAACAAAAAAAAGTACACATATATATAGTGTA [XGTACX_site7772],11.6 ± 0.85
22,GTACAGATGTAGTATGCATGTAATTATATATAAATT [TGCATGCA_site292],11.1 ± 0.47
